ALR H2O2 inh = inhibitors of human ALR sulfhydryl oxidase, primary screen, biochemical, H2O2 detection, HRP-luminol luminescence, single point; FAD-linked sulfhydryl oxidase ALR (Homo sapiens), P55789; purified ALR, DTT oxidation; inhibition, % (concentration not given with the values); actives 3.8% (n = 290,000);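 active = mean replicate inhibition above about 79%, with every replicate also reaching it, limit read from the data; inconclusive = only one of the two criteria met; inactive = mean below limit and not every replicate reaching it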
Calb FLC = C. albicans growth inhibition with fluconazole, primary screen, CaCi-2 strain, Alamar Blue fluorescence; AID 1979, 2009; growth inhibition, % (concentration not given with the values); actives 0.57% (n = 300,000); C. albicans CaCi-2 (fluconazole-resistant clinical isolate) + fluconazole, 48 h;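 active = growth inhibition above about 58% in most replicates, limit read from the data, passing the limit was not always enough; inconclusive = exactly half the replicates above a set limit; inactive = most replicates below a set limit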;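 also: all wells also contain fluconazole at 8 µg/ml as a sub-toxic cotreatment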
PP1 inh = PP1-alpha phosphatase inhibitors, primary screen, counter-screen for PP5 inhibitor project, biochemical, fluorescence, OMFP substrate, single point | Serine/threonine-protein phosphatase PP1-alpha catalytic subunit (Homo sapiens), P62136 | purified PP1alpha | inhibition, % at 6.7 µM | actives 0.9% (n = 320,000) | AID 2235, 2010;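 active = inhibition above the mean inhibition of all tested compounds plus 3 SD, computed separately for each screening campaign, cut at about 15% in these data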
Target sequence (P62136 whole entry, looked up): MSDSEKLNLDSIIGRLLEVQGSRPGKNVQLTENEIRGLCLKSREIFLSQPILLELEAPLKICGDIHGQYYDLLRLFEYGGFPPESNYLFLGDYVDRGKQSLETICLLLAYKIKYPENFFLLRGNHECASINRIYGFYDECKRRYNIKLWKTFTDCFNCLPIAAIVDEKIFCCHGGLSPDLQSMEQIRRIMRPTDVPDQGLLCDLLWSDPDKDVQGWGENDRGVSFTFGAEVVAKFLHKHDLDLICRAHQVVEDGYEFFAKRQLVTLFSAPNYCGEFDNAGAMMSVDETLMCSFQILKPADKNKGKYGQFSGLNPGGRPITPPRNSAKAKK
CSC inhib = cancer stem cell viability inhibitors, primary screen, luminescence; inhibition, % at 7.5 µM; cancer stem cell-like cells viability; actives 1.1% (n = 300,000); AID 2717, 2010; in the data active = inhibition above about 75%; inconclusive = no clear call, values can overlap the other calls; tested in HMLE shEcad cells
PP5 primary = PP5 phosphatase inhibitors, primary screen, biochemical, fluorescence. inhibition, % at 6.7 µM. Serine/threonine-protein phosphatase 5 (Homo sapiens), P53041. actives 0.18% (n = 320,000). purified PP5c, OMFP substrate fluorescence;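 active = inhibition above the campaign's mean inhibition across all tested compounds plus 3 SD, cut at about 9.5% in these data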
Of the large screens only hits and unclear results are named; the others gave an inactive call. Hits are enriched below; roughly 5.4% of the tested compounds scored in any of these assays.

COc1cc(CNC2CCCC2)cc(Cl)c1OCc1ccccc1Cl	CSC inhib 80
COc1ccc(OC)c(C(=O)CSc2nccc(-c3ccc(Br)cc3)n2)c1	CSC inhib 79
FC(F)(F)c1ccccc1NC(=S)NN=C1CCCCCC1	Calb FLC 95
O=C(NC(=O)N1CCN(c2cccc(Cl)c2)CC1)c1ccc(Cl)cc1	CSC inhib 110
CCN(CC)CC(=O)NN=C(c1ccccc1)c1ccccc1	Calb FLC inconclusive
C=CCn1c(SCC(=O)Nc2ccc(Br)cc2)nc(O)c(CC)c1=O	ALR H2O2 inh 98
Cc1ccc(C(=O)CNc2ccccc2C)cc1	none
Cc1ccccc1NC(=S)NCc1ccc2c(c1)cc(C)n2C	none
CC(=O)c1ccc(N=Nc2ccc(N(C)C)cc2)cc1	none
CCCCC(=O)Nc1cccc(-c2cn3ccccc3n2)c1	none
N#Cc1c(SCC(=O)Nc2ccccc2C(F)(F)F)sc2c(O)cc(=O)[nH]c12	none
CC(CCc1ccccc1)NC(=O)CN1CCOc2ccccc21 (stereo not drawn)	ALR H2O2 inh 98.5
CC1Cc2ccccc2N1C(=S)Nc1ccc(S(N)(=O)=O)cc1 (stereo not drawn)	none
Cc1ccccc1C(=O)NNC(=S)NC(=O)c1cccs1	none
CCc1c(C)c2cc(Cl)c(O)c(CN3CCCCC3)c2oc1=O	ALR H2O2 inh 98.3
COc1ccc(N2CCN(c3ccc(N)cc3C#N)CC2)cc1	ALR H2O2 inh 86.4
COc1ccc(/C=N/NC(=O)c2ccc(Cl)cc2Cl)cc1COC(C)=O	none
COCCn1cnnc1SCC(=O)Nc1ccc(N2CCCCC2)cc1	ALR H2O2 inh 95 (no result: Calb FLC)
C/C(N)=C(/C#N)C(=O)CSc1ccc2c(c1)OCCO2	none
COc1ccc(NC(=O)CC2C(=O)N(c3ccc(Cl)cc3)C(=S)N2CCc2ccccn2)cc1 (stereo not drawn)	ALR H2O2 inh 98.2
CCCCOc1ccc(C2=NNC(=O)CC2)cc1	none
c1ccc(Oc2nc(N3CCOCC3)nc(N3CCOCC3)n2)cc1	ALR H2O2 inh 88.2, Calb FLC inconclusive
COc1ccc(-c2csc(NC(=O)c3ccc(S(=O)(=O)N4CCc5ccccc5C4)cc3)n2)cc1	none (no result: CSC inhib)
CCOC(=O)Cn1c(=O)oc2cc(S(=O)(=O)Nc3ccc(N(CC)CC)cc3C)ccc21	ALR H2O2 inh 99
O=C1N[C@H](Cc2ccccc2)COC(=O)[C@@H](Cc2ccc(F)cc2)C/C=C\C[C@H]1CC(=O)N(CCO)Cc1ccccc1	none (no result: Calb FLC, PP1 inh, CSC inhib, PP5 primary)
O=C(NN=C1CCCC1)c1n[nH]c2c1CCCC2	ALR H2O2 inh 99.4
COc1ccc(-c2nc(CS(=O)CC(=O)N3CCOCC3)c(C)o2)cc1OC (stereo not drawn)	ALR H2O2 inh 100
CS(=O)(=O)c1cccc(C(=O)Oc2ccccc2)c1	none (no result: ALR H2O2 inh)
O=[N+]([O-])c1ccc(C2=NN(CCO)C(=Nc3ccc(OC(F)(F)F)cc3)SC2)cc1	CSC inhib 89
C=CCn1c(-c2ccccc2)c[nH]c1=S	none
CC(Sc1nc(N)cc(=O)[nH]1)C(=O)Nc1sc2c(c1C#N)CCCC2 (stereo not drawn)	ALR H2O2 inh 92.2
O=C1NC(=O)/C(=C/c2ccc(-c3cccc([N+](=O)[O-])c3)o2)S1	none (no result: PP1 inh, PP5 primary)
CCOC(=O)c1cc(CNC(=O)c2c(C)oc3c2CCCC3)c(C)o1	none (no result: CSC inhib)
Cc1cccc(N(Cc2ccccc2)C(=O)Cc2ccc(S(=O)(=O)N3CCOCC3)s2)c1	PP1 inh 16.9
COc1cc(OC)cc(C(=O)NC(=S)NNC(=O)c2cnccn2)c1	CSC inhib 106
Cc1cc(NC(=O)c2cccc(Oc3ccccc3)c2)n[nH]1	Calb FLC 95.9
CCNC(=S)Nc1cc(-c2ccc(Cl)cc2)[nH]n1	ALR H2O2 inh 97
COc1ccc(-c2nc(CS(=O)CC(=O)NC3CCCCC3)c(C)o2)cc1OC (stereo not drawn)	ALR H2O2 inh 99
CC1=NN(c2ccccc2)C(=O)/C1=C/C=C/c1ccccc1	CSC inhib 84
Nc1c(C(=O)O)sc2nc3c(cc12)CCCC3	none (no result: ALR H2O2 inh)
Nc1ccc(-c2nnn(CC(=O)N3CCCCC3)n2)cc1	none
O=C1C2C3C=CC(C3)C2C(=O)N1c1cccc(-c2nc3ccccc3o2)c1 (stereo not drawn)	none
COc1ccc2cc(C3C(C#N)=C(N)OC(C)=C3C(C)=O)c(Cl)nc2c1 (stereo not drawn)	ALR H2O2 inh 96.0
COC(=O)CN(c1ccc(C)c(Cl)c1)S(C)(=O)=O	none (no result: ALR H2O2 inh)
COc1ccc(S(=O)(=O)N2CCN(CCOc3ccc(Br)cc3)CC2)cc1OC	none (no result: Calb FLC, CSC inhib)

Source: PubChem BioAssay (several laboratories)
